Measured values: PubChem BioAssay (NCATS)
Results filed as inconclusive are left out. Values without a mark were called inactive. The source made the active and inactive calls. Calls come from the whole dose curve; as a rule, active = well fitted inhibition curve with a large enough effect; inconclusive = small, poorly fitted or top-dose-only effect; inactive = no such curve, though single readings can be large or run the other way.

assay: ZIKV-mCherry secondary qHTS for Zika virus inhibitors (AID 1347158); conditions: Vero cells, ZIKV-mCherry infection imaging, 48-72 h; series mostly up to 49.2 µM; activity change, negative = inhibition: at the top concentration; for activity change, negative = inhibition: top concentration of the series differs between compounds
From the text: Assay Submitters (PI): Avindra Nath, Ph.D., National Institute of Neurological Disorders and Stroke (NINDS), Bethesda, MD Radhakrishnan Padmanabhan, Ph.D., Georgetown University (GU), Washington D.C. Zika Virus causes congenital defects, including microcephaly and is associated with Guillain-Barre syndrome, eningoencephalitis and myelitis in infected adult. […] Using a target-based approach, we hope to establish a screening paradigm to uncover novel, cell-active NS2B-NS3 protease (Zika Virus) specific inhibitors from NCATS' collection of small molecules using qHTS. […] Four assay panel was created to identify potential Zika Virus inhibitors. Namely, (1) GU unlinked NS2B-NS3 AMC tagged protease qHTS, (2) GU unlinked NS2B-NS3 Rhodamine tagged protease qHTS, (3) NINDS linked NS2B-NS3 AMC tagged protease qHTS, (4) NINDS linked NS2B-NS3 Rhodamine tagged protease qHTS. Active compounds were re-acquired and re-screened to confirm inhibition. Inhibitors were further screened against various confirmatory and counterscreens in dose response format. […] A DAPI (mCherry counterscreen) which determine Vero cell toxicity was used to exclude false positive compounds. […] Early Translation Branch (ETB) National Center for Advancing Translational Sciences (NCATS), Rockville, MD National Institute of Health (NIH), Bethesda, Maryland
384 well ZIKV-mCherry Assay: We have developed a new orthogonal imaging assay in 384-well plate format, which uses recombinant virus ZIKV-mCherry in Vero cells. Briefly, 30 microL of Vero cells derived from a green monkey cell line, were dispensed by Multidrop Dispenser into a clear solid bottom black 384 well plate (ultracarrier, Perkin Elmer LifeSciences) at a concentration of 5,000 cells per well. The plate was incubated overnight in a CO2 incubator at 37 degrees C. Compounds were delivered as a 126 nL DMSO solution by Kalypsys pintool transfer. Following compound transfer, 10 microL of ZIKV-mCherry was added at an MOI of 1 and incubated in a CO2 incubator for 48-72 hrs at 37 degrees C. After sufficient incubation of infected cells in test plates, 8 microL of 32% PFA was dispensed into assay plates to fix cells and incubated for 20 min at room temperature. Plates were washed 3 times with PBS using BioTek EL406 microplate washer/dispenser. After washing, 30 microL of PBS with 0.01% TX-100 containing Hoechst dye was dispensed into the each well of the plates for nuclear staining. 384-well plates were imaged on an automated, widefield high content imager (INCell 2200, GE Healthcare) using a 10x/0.45 NA lens and standard DAPI (nuclear stain) and mCherry (cy5) excitation and emission filters. The TIFFs were quantitated using the canned Multi Target Analysis protocol (GE Investigator Workstation software v3.7.2). Briefly, nuclei from the DAPI channel were identified using top hat segmentation and a sensitivity setting of 96 and minimum size area of 35 microm2. A recombinant Zika viral infection was monitored in the Cy5 channel (cells) using a 2 microm collar dilation from the nuclear bitmap. mCherry objects with an average nuclear RFU intensity above 450 (3 stdev above mean negative control wells) were considered "mcherry positive" and data was analyzed by percent infection rate.
Potency is the fitted concentration of half-maximal effect.

Row | SMILES | Potency | activity change, negative = inhibition
1 | O=C(NCc1ccc(Oc2ccccc2)cc1)c1nc(-c2cc(Br)c(O)c(Br)c2)no1 | 7.08 µM (active) | 
2 | COc1ccc(/C=C(\C#N)c2nc(-c3cc4c(ccc5ccccc54)oc3=O)cs2)cc1O |  | 4660%
3 | O=c1cc(-c2cc(O)c(O)c(O)c2)oc2cc(O)cc(O)c12 |  | 1.5%
4 | O=c1c(O)c(Br)ccc2c(Br)c(O)c(O)c(O)c12 |  | -12.1%
5 | Clc1ccc(-c2nn3c(COc4cc(Cl)c(OCc5nnc6sc(-c7ccc(Cl)cc7)nn56)cc4Cl)nnc3s2)cc1 |  | 129% [at 32.6 µM]
6 | O=C(OCc1cc(=O)n2nc(C3CC3)sc2n1)c1ccc(NC(=O)c2ccccc2F)cc1 |  | 1360%
7 | CCOc1ccc(S(=O)(=O)Nc2cc3c(C(=O)OCc4ccccc4)c(C)oc3c3ccccc23)cc1 |  | 372%
8 | O=C(O)COc1ccc(-c2nccc3c2C(=O)N(Cc2cccc(C(F)(F)F)c2)CC(COc2ccccc2)O3)cc1 (stereo not given) |  | 0.898%
9 | Cc1ccc(-c2cc(C(F)(F)F)c(C#N)c(SCC(=O)O)n2)cc1 |  | 68.5% [at 32.6 µM]
10 | O=C(Nc1ccc(C(=O)OCc2cc(=O)n3c4c(sc3n2)CCCC4)cc1)c1ccc(F)cc1 |  | 30.5% [at 32.6 µM]
11 | CCCCc1nn2c(=O)cc(COC(=O)c3ccc(NC(=O)CCc4ccccc4)cc3)nc2s1 |  | -25.8%
12 | O=C(Nc1ccc(C(=O)OCc2cc(=O)n3nc(C4CC4)sc3n2)cc1)c1cccc(Cl)c1 |  | 140% [at 32.6 µM]
13 | O=C(O)c1ccc(-c2cccc(C(F)(F)F)c2)cc1 |  | -1.52% [at 74 µM]
14 | Cc1ccc(NC(=O)c2ccc3c(O)c(S(=O)(=O)c4ccccc4)c(=O)[nH]c3c2)cc1Cl |  | -1.2%
15 | Cc1c(C2(c3cc(C(C)C)c(O)c(Br)c3C)OS(=O)(=O)c3ccccc32)cc(C(C)C)c(O)c1Br |  | 56.4%
16 | CC(C)c1ccc(NC(=O)c2ccc3oc(=O)c(S(=O)(=O)c4ccc(F)cc4)cc3c2)cc1 |  | -24.7% [at 32.6 µM]
17 | O=C(O)COc1ccccc1C1Nc2ccccc2-c2nnc(SCc3ccc(Cl)cc3)nc2O1 (stereo not given) |  | 444%
18 | Cc1oc2c(cc(NS(=O)(=O)c3ccc(Cl)cc3)c3ccccc32)c1C(=O)OCc1ccccc1 |  | 333%
19 | O=C(O)c1c(-c2ccccc2)oc2ccc(OCc3ccc(Cl)c(Cl)c3)cc12 | 8.91 µM (active) | 
20 | O=C1c2ccc(O)c(O)c2C(=O)c2c(O)ccc(O)c21 |  | 636%

Row | SMILES | Potency | activity change, negative = inhibition
21 | O=C(O)c1ccccc1-c1c2cc(I)c(=O)c(I)c-2oc2c(I)c(O)c(I)cc12 |  | 1120% [at 32.6 µM]
22 | Fc1cc(C2=Nn3c(COc4ccc(Cl)cc4Cl)nnc3S/C2=C\c2ccc(-c3ccc(Cl)cc3)o2)c(Cl)cc1Cl |  | 2650%
23 | O=C(O)c1ccc(-c2cc(C(F)(F)F)ccc2Cl)cc1 |  | -14.4% [at 74 µM]
24 | COc1ccc(NS(=O)(=O)c2ccc3c(c2)[C@H]2C=CC[C@H]2[C@@H](c2ccc(C(=O)O)cc2)N3)cc1 |  | 28.7%
25 | Cc1oc2c(cc(NS(=O)(=O)c3ccc(F)cc3)c3ccccc32)c1C(=O)OCc1ccccc1 |  | 563%
26 | O=C(NCc1ccccc1Cl)c1ccc2c(O)c(S(=O)(=O)c3ccccc3)c(=O)[nH]c2c1 |  | -0.98%
27 | O=C(Nc1c(C(=O)O)oc2ccccc12)c1ccc(C(F)(F)F)cc1 |  | -3.65%
28 | O=C(Nc1cccc(C(=O)OCc2cc(=O)n3nc(C4CC4)sc3n2)c1)c1cccc(F)c1 |  | 185% [at 32.6 µM]
29 | COc1ccccc1C(=O)Nc1ccc(C(=O)OCc2cc(=O)n3c4c(sc3n2)CCCC4)cc1 |  | 20.6% [at 32.6 µM]
30 | O=C1c2c(O)ccc([N+](=O)[O-])c2C(=O)c2c([N+](=O)[O-])ccc(O)c21 |  | 1210%
31 | COC(=O)c1ccc(NC(=O)CSc2ncc3c(n2)-c2cc(Cl)ccc2N(Cc2ccccc2)S3(=O)=O)cc1 |  | 4490%
32 | Nc1c(S(=O)(=O)O)cc(Nc2ccc(Nc3nc(Cl)nc(Nc4ccc(S(=O)(=O)O)cc4)n3)c(S(=O)(=O)O)c2)c2c1C(=O)c1ccccc1C2=O | 8.91 µM (active) | 
33 | CCOC(=O)c1cccc(NC(=O)CSc2ncc3c(n2)-c2ccc(Cl)cc2N(Cc2ccccc2)S3(=O)=O)c1 |  | 447%
34 | Cc1ccc2nc(-c3ccc(N=Nc4cc(S(=O)(=O)O)c5ccccc5c4O)cc3)sc2c1S(=O)(=O)O |  | 1120% [at 32.6 µM]
35 | N#Cc1ccccc1OCC1CN(Cc2cccc(C(F)(F)F)c2)C(=O)c2c(ccnc2-c2ccc(OCC(=O)O)cc2)O1 (stereo not given) |  | -8.42%
36 | CCN(Cc1cccc(S(=O)(=O)O)c1)c1ccc(C(=C2C=CC(=[N+](CC)Cc3cccc(S(=O)(=O)O)c3)C=C2)c2ccccc2S(=O)(=O)[O-])cc1 |  | 88.5%
37 | CC(C)(C)c1ccc(S(=O)(=O)c2cnc(SCC(=O)Nc3ccc4c(c3)OCCO4)[nH]c2=O)cc1 |  | 886%
38 | Oc1cc2ccccc2c2ccccc12 |  | 788%
39 | O=C(O)Cn1ccc2cc(OCc3cccc(-c4cccc(C(F)(F)F)c4)c3)cnc21 |  | 326% [at 74 µM]
40 | O=c1c(-c2cc(O)c(O)c(O)c2)coc2cc(O)c(O)c(O)c12 |  | 154%
